Results reported in PubChem BioAssay AID1851 (National Center for Advancing Translational Sciences (NCATS), 2009).
About 5,100 (32%) of roughly 16,000 compounds were called active. Inconclusive results (about 25%) are left out. The list shows a part of the results. Values without a mark were called inactive. The call rests on the fitted dose curve; in most records, active means well fitted curve in the direction sought with a large enough effect; inconclusive means small, poorly fitted or top-dose-only effect, or effect the other way; inactive means no such curve, though single readings can be large or run the other way.

Molecular target: Cytochrome P450 3A4 (Homo sapiens) (UniProt P08684)
Sequence (P08684 whole entry, looked up): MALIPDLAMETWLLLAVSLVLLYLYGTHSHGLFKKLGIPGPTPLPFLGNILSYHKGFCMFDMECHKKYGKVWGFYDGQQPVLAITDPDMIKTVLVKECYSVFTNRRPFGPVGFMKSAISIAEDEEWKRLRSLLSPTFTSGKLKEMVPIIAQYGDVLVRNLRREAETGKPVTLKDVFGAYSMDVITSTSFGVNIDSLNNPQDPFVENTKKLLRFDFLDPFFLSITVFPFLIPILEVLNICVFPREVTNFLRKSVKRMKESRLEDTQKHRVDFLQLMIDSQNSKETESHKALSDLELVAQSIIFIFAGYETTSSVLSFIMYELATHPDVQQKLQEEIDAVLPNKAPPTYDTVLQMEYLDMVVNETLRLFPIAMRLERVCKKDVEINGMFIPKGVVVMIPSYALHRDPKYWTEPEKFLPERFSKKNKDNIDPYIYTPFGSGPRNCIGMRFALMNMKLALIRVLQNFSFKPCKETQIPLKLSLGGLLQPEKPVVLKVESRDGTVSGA
Experiment: Cytochrome panel assay with activity outcomes
Conditions: recombinant CYP, pro-luciferin dealkylation, luminescence, p450-cyp3a4; series mostly up to 57.1 µM; activity, negative = inhibition: at the top concentration
On the % scale 0 is the no-effect control and ±100 the full control effect.

Question: CCCCCCN(CCCCCC)C(=O)Cc1c(-c2ccc(F)cc2)[nH]c2ccccc12 was tested. Which AC50 did it give?
Answer: The AC50 was 2.51 µM (active).

Question: Which “activity, negative = inhibition” value does the source give for O=C(c1ccccc1)N1CCSC1=S here?
Answer: The value was -18.4%.

Question: COc1ccccc1/C=C/C(=O)c1c2c(c(C)[nH]c1=O)CCCC2 was tested. Which AC50 did it give?
Answer: Its AC50 is 3.98 µM (active).

Question: How did the activity, negative = inhibition turn out when Cc1noc(N)c1C(=O)Nc1ccc(F)cc1 was run?
Answer: The activity, negative = inhibition was 11.9% [at 2.29 µM].

Question: O=C1CC(N(O)C2CC(=O)N(Cc3ccccc3)C2=O)C(=O)N1Cc1ccccc1 (configuration not stated) was tested. Which AC50 did it give?
Answer: The AC50 was 10 µM (active).

Question: Which activity, negative = inhibition does the source give for O=C(O)CNCCc1ccccc1 here?
Answer: Its activity, negative = inhibition is -11.1% [at 11.4 µM].

Question: For N=C(C[C@@H](O)COc1ccccc1-c1ccccc1)N1CCCCC1, which “activity, negative = inhibition” value is on record?
Answer: Its value is -25.3%.

Question: O=C1[C@H]2CCn3c(=O)n(-c4ccccc4)c(=O)n3[C@H]2[C@H](O)[C@H]2O[C@@H]12 was tested. Which activity, negative = inhibition did it give?
Answer: The activity, negative = inhibition was -11.9% [at 11.4 µM].

Question: For O=C(c1ccncc1)N1CCC2(CC1)CN(c1ncccn1)C2, which “activity, negative = inhibition” value is on record?
Answer: The value was -26.6%.

Question: Which AC50 does the source give for COc1ccccc1-c1cncnc1NCc1ccccc1 here?
Answer: Its AC50 is 0.251 µM (active).

Question: How did the AC50 turn out when O=C(Nc1ccccc1)N1CCCC2(CCN(C(=O)c3cc(C(F)(F)F)cc(C(F)(F)F)c3)CC2)C1 was run?
Answer: The AC50 was 15.8 µM (active).

Question: How did the AC50 turn out when COc1ccc2cc3cc(C(=O)NCc4ccc5c(c4)OCO5)oc3nc2c1 was run?
Answer: The AC50 was 0.708 µM (active).

Question: For COc1ccc(CCNC(=O)Cn2cnc3c2c(=O)n(C)c(=O)n3C)cc1OC, which AC50 is on record?
Answer: Its AC50 is 15.8 µM (active).

Question: With CC(=O)Nc1ccc2c(c1)OCCO2 as the compound, how does the “activity, negative = inhibition” value read?
Answer: The value was 8.82%.

Question: Which activity, negative = inhibition does the source give for C/C(=N/S(=O)(=O)c1ccc(Cl)c(Cl)c1)OCC(C)(C)C here?
Answer: The activity, negative = inhibition was -5.85% [at 11.4 µM].

Question: Which AC50 does the source give for COc1ccc(NC(=O)c2cc(-c3cccnc3)nc3ccc(C)cc23)cc1OC here?
Answer: The AC50 was 1.41 µM (active).

Question: Which AC50 does the source give for c1cncc(CNc2ccnc(-c3ccc4c(c3)OCO4)n2)c1 here?
Answer: The AC50 was 1 µM (active).

Question: Which AC50 does the source give for O=C(Nc1cccc(C(F)(F)F)c1)C1CCCN1S(=O)(=O)c1cccc2cccnc12 (configuration not stated) here?
Answer: The AC50 was 11.2 µM (active).

Question: Cc1ccc(S(=O)(=O)N[C@H]2COC(=O)C/C=C\[C@H](C)[C@@H](NS(=O)(=O)c3ccc(C)cc3)COC(=O)C/C=C\[C@@H]2C)cc1 was tested. Which AC50 did it give?
Answer: Its AC50 is 3.98 µM (active).

Question: Which “activity, negative = inhibition” value does the source give for O=C(COc1ccc(Cl)cc1)NCCC1=CCCCC1 here?
Answer: The value was -14.7% [at 11.4 µM].

Question: Cc1ccc(NC(=O)c2cc(NC(=O)CCCC(=O)O)ccc2Cl)cc1Cl was tested. Which “activity, negative = inhibition” value did it give?
Answer: The value was -16.3%.

Question: How did the “activity, negative = inhibition” value turn out when CC(C)(C)NC(=O)NC(=O)CSc1nnc2ccccn12 was run?
Answer: The value was 13.5%.

Question: For Cc1cc(=O)oc(C)c1C(=O)NCc1ccccc1, which “activity, negative = inhibition” value is on record?
Answer: The value was 0.149% [at 2.29 µM].

Question: O=c1ncn(-c2ccccc2F)c2ncccc12 was tested. Which activity, negative = inhibition did it give?
Answer: Its activity, negative = inhibition is 14.6% [at 2.29 µM].

Question: With COc1ccc(NC(=O)CN2CCN(CC(=O)Nc3ccccc3Cl)CC2)cc1 as the compound, how does the AC50 read?
Answer: The AC50 was 10 µM (active).

Question: Which AC50 does the source give for CCOc1ccc2[nH]c(=O)c(CN(CCc3ccccc3)C(=O)N3CCCC3)cc2c1 here?
Answer: The AC50 was 3.55 µM (active).

Question: Which activity, negative = inhibition does the source give for CC(=O)Nc1ccc(Cc2ccc3[nH]c(=O)cc(C)c3c2)cc1 here?
Answer: Its activity, negative = inhibition is -20.4% [at 11.4 µM].

Question: How did the AC50 turn out when COc1cc(/C=C(/C#N)c2nc3ccccc3[nH]2)ccc1Oc1ncccc1[N+](=O)[O-] was run?
Answer: The AC50 was 1.58 µM (active).

Question: O=C(O)CCCCCCCC(=O)O was tested. Which “activity, negative = inhibition” value did it give?
Answer: Its value is 0.705%.

Question: Which “activity, negative = inhibition” value does the source give for Cc1ccc(CS(=O)(=O)CCC(=O)NCCCN2CCCC2=O)cc1 here?
Answer: Its value is 1.96%.

Question: With O=c1c(-c2cc(F)cc(F)c2)nc2cnc(Oc3ccccc3)nc2n1C1CC1 as the compound, how does the “activity, negative = inhibition” value read?
Answer: The value was -14%.

Question: Which AC50 does the source give for N#Cc1cccc(-c2cncnc2NCc2ccccc2)c1 here?
Answer: Its AC50 is 1.26 µM (active).

Question: For CN1C(=C2C(=O)OC(C)(C)OC2=O)Sc2ccccc21, which “activity, negative = inhibition” value is on record?
Answer: Its value is -3.54%.

Question: With COc1ccccc1NS(=O)(=O)c1cccc(C(=O)OCC(=O)Nc2cc(C)on2)c1 as the compound, how does the AC50 read?
Answer: The AC50 was 7.08 µM (active).

Question: With COc1cc(C(=O)Nc2ccc(-c3nnc(-c4ccco4)o3)cc2)cc(OC)c1OC as the compound, how does the AC50 read?
Answer: The AC50 was 7.08 µM (active).

Question: CC(C)NC(=O)N1CC[C@@]2(CCCN(C(=O)c3cccn3C)C2)C1 was tested. Which “activity, negative = inhibition” value did it give?
Answer: Its value is 3.62%.

Question: With CS(=O)(=O)Nc1cccc(-c2ccc3ncnc(NCc4cccnc4)c3c2)c1 as the compound, how does the AC50 read?
Answer: The AC50 was 0.398 µM (active).

Question: For O=C(O)C[C@@H](C(=O)O)C1c2ccccc2-c2ccccc21, which activity, negative = inhibition is on record?
Answer: The activity, negative = inhibition was -5.49% [at 11.4 µM].

Question: For COC(=O)Cn1c(=N)n(CCN2CCCCC2)c2ccccc21, which “activity, negative = inhibition” value is on record?
Answer: Its value is 1.03%.

Question: How did the “activity, negative = inhibition” value turn out when O=C(c1ccco1)N1CCN(C(=O)c2nn3cccnc3c2Cl)CC1 was run?
Answer: The value was 21.1%.

Question: With O=C(Nc1cccc(F)c1)/C(=C\c1ccco1)NC(=O)c1cccs1 as the compound, how does the activity, negative = inhibition read?
Answer: The activity, negative = inhibition was -8.91% [at 2.29 µM].

Question: CS(=O)(=O)Nc1cccc(-c2nc(Nc3ccncc3)c3ccccc3n2)c1 was tested. Which AC50 did it give?
Answer: The AC50 was 3.98 µM (active).

Question: O=c1[nH]c2cc(Br)cnc2nc1/C=C(\O)c1ccc(F)cc1 was tested. Which AC50 did it give?
Answer: Its AC50 is 5.01 µM (active).

Question: Which AC50 does the source give for Cc1ccc(C)c(-c2cc(C(=O)Nc3nccs3)c3ccccc3n2)c1 here?
Answer: The AC50 was 2.82 µM (active).

Question: How did the AC50 turn out when COCC1C2CC[C@H]3C(OCc4ccc(F)cc4C(F)(F)F)OC[C@]4(C)[C@H]3C2=C(CN4C(=O)OC(C)(C)C)[C@H](C)C1COC (some centres not stated) was run?
Answer: The AC50 was 15.8 µM (active).

Question: Which “activity, negative = inhibition” value does the source give for Cc1ccc(C(=O)Cn2nnc3c(sc4nc5c(c(-c6ccccc6)c43)CCC5)c2=O)cc1 here?
Answer: The value was -10.2%.

Question: How did the “activity, negative = inhibition” value turn out when CC1CCC2(CC1)N=C(N)Nc1nc3ccccc3n12 (configuration not stated) was run?
Answer: Its value is -19.5%.

Question: For Cc1noc(C)c1-c1nc(NCc2cccs2)c2ccccc2n1, which AC50 is on record?
Answer: The AC50 was 6.31 µM (active).

Question: Which AC50 does the source give for Cn1cc(C2=C(c3ccc(Cl)cc3Cl)C(=O)NC2=O)c2ccccc21 here?
Answer: The AC50 was 2.51 µM (active).

Question: For Cc1cc(C)n(CC(=O)N/N=C/c2ccco2)n1, which “activity, negative = inhibition” value is on record?
Answer: The value was 8.54%.

Question: Which “activity, negative = inhibition” value does the source give for C#CCOCCCC(=O)O here?
Answer: The value was 0.116% [at 11.4 µM].

Question: Which AC50 does the source give for Clc1ccc2c(c1)C(c1cccs1)=NNC(c1cccnc1)=N2 here?
Answer: Its AC50 is 10 µM (active).
